Data from PubChem BioAssay (NCATS).
Inconclusive results are not listed. Calls of active or inactive are those of the source. Calls follow the shape of the dose curve; as a rule, active = well fitted inhibition curve with a large enough effect; inconclusive = small, poorly fitted or top-dose-only effect; inactive = flat fitted curve, though single readings scatter.

Legend:
Experiment in all cases: qHTS profiling for inhibitors of Plasmodium falciparum proliferation (AID 504749); also: nearly all actives have a fitted effect of over 60% in size
Conditions in all cases: P. falciparum in erythrocytes, SYBR Green DNA, 72 h; series mostly up to 28.7 µM
CP247 = system: CP247
Outline: (§1)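 Infected RBCs, 0.3% parasitemia/2.5% Hct final; cpd 72 h, 37 C, 5% CO2; lysis buffer with saponin/triton/SYBR Green I, o/n RT dark; FI 485/535; norm. to artemisinin (0.29 uM) and DMSO.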

CP250 = system: CP250
Outline: as §1

CP252 = system: CP252
Outline: as §1

CP256 = system: CP256
Outline: as §1

CP260 = system: CP260
Outline: as §1

CP262 = system: CP262
Outline: as §1

CP265 = system: CP265
Outline: as §1

CP266 = system: CP266
Outline: as §1

CP268 = system: CP268
Outline: as §1

CP269 = system: CP269
Outline: as §1

CP286 = system: CP286
Outline: as §1

CP291 = system: CP291
Outline: as §1

CP297 = system: CP297
Outline: as §1

CP305 = system: CP305
Outline: as §1

CP315 = system: CP315
Outline: as §1

CP325 = system: CP325
Outline: as §1

CP329 = system: CP329
Outline: as §1

CP335 = system: CP335
Outline: as §1

DFO2036 = system: DFO2036
Outline: as §1

DIV14 = system: DIV14
Outline: as §1

Measured: Potency

CC(=O)SC[C@@H](Cc1ccccc1)C(=O)NCC(=O)OCc1ccccc1
inactive: all assays above

COC(=O)c1cccnc1
inactive: all assays above

CC(=O)Nc1ccccc1
inactive: all assays above

O=C(CCBr)N1CCN(C(=O)CCBr)CC1
inactive: all assays above

O=C(CN1CCNCC1)NC1CCCCC1
inactive: all assays above

CC(=O)NS(=O)(=O)c1ccc(N)cc1
inactive: all assays above

CCc1cccc(CC)c1NC(=O)CN(CC(=O)O)CC(=O)O
inactive: all assays above

c1ccc2[nH]ccc2c1
inactive: all assays above

CC1CC(OC(=O)c2ccccc2O)CC(C)(C)C1 (stereo not drawn)
inactive: all assays above

Nc1ncnc2c1ncn2[C@@H]1O[C@H](COP(=O)(O)O)[C@@H](O)[C@H]1O
inactive: all assays above

CCCCCC(N)=O
inactive: all assays above

CC(=O)Oc1cccc(C)c1
inactive: all assays above

CCN(CC)CC1CCCCN1CC(=O)N1c2ccccc2C(=O)Nc2cccnc21 (stereo not drawn)
inactive: all assays above

O=C(O)CCC(=O)O
not listed: CP335
inactive: all other assays above

CN1C(C)(C)CCCC1(C)C
inactive: all assays above

CC(=O)Nc1ccc(C(=O)O)cc1
inactive: all assays above

CC(O)CCCCn1c(=O)c2c(ncn2C)n(C)c1=O (stereo not drawn)
inactive: all assays above

CC(=O)OCC(COC(C)=O)OC(C)=O
not listed: CP335
inactive: all other assays above

Cc1ccc(C(C)C)c(O)c1
inactive: all assays above

CC(=O)NCc1c(I)c(NC(C)=O)c(I)c(C(=O)O)c1I
inactive: all assays above

FC(F)(F)C(Cl)Br (stereo not drawn)
inactive: all assays above

CCCCC1(COC(=O)CCC(=O)O)C(=O)N(c2ccccc2)N(c2ccccc2)C1=O
inactive: all assays above

C[C@@H]1CCC[C@H](C)N1
inactive: all assays above

CC(N)CCCC(C)(C)O (stereo not drawn)
inactive: all assays above

NC(N)=NCCN1CCCCCCC1
inactive: all assays above

COc1ccccc1Oc1c(NS(=O)(=O)c2ccc(C(C)(C)C)cc2)nc(-c2ncccn2)nc1OCCO
inactive: all assays above

Cc1cc(=O)[nH]c(=S)[nH]1
inactive: all assays above

O=C(NCCCN1CCOCC1)c1ccc(Cl)cc1
inactive: all assays above
